The source made the active and inactive calls. The calls were made as follows: active = hit-call score of the fitted dose curve at least 0.9, where 1 is the maximum; inactive = score below 0.9.
Assay: ATG_NRF2_ARE_CIS: Attagene CIS-FACTORIAL HepG2 Assay for human Nuclear Factor Erythroid 2 Related Factor 2 (NFR2) response to Antioxidant Response Elements (ARE) (AID 2282992)
Settings: HepG2 Attagene ARE/NRF2 reporter, transcription factor activity; actives raise or lower the signal
Outline: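 Endogenous transcription factor activity read out as reporter transcript levels (RT-PCR plus capillary electrophoresis, fluorescence) in transiently transfected HepG2 cells. Measured at 24 h after dosing; gain or loss of signal fitted versus DMSO.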

Compound	outcome	AC50
Brc1ccccn1	inactive	–
O=C1OC(=O)c2ccc3c4c(ccc1c24)C(=O)OC3=O	inactive	–
CC(C)(C)C(=O)C1C(=O)c2ccccc2C1=O	–	31.5 µM (active)
O=S(=O)(Cl)C(F)(F)C(F)(F)C(F)(F)C(F)(F)C(F)(F)C(F)(F)C(F)(F)C(F)(F)F	–	70.3 µM (active)
CC1=CCC(=O)O1	inactive	–
NC(=O)C(F)(F)C(F)(F)C(F)(F)C(F)(F)C(N)=O	inactive	–
CC(C)OC(=O)COc1ccc(Cl)cc1Cl	inactive	–
CCn1c2ccccc2c2ccccc21	–	157 µM (active)
CCN(CCO)S(=O)(=O)C(F)(F)C(F)(F)C(F)(F)C(F)(F)C(F)(F)C(F)(F)C(F)(F)C(F)(F)F	–	110 µM (active)
NC(=O)C(F)(F)C(F)(F)C(F)(F)C(F)F	inactive	–
O=C=Nc1cccc2c(N=C=O)cccc12	inactive	–
CC1=CC2C3C=CC(C3)C2C1C (stereo not drawn)	–	50.6 µM (active)
O=C1C=CC(=O)N1c1ccccc1	–	53.8 µM (active)
O=C(O)C(F)(F)OC(F)(F)C(F)(F)OC(F)(F)C(F)(F)OC(F)(F)F	–	37.8 µM (active)
NC(O)(C(F)(F)F)C(F)(F)F	inactive	–
O=C(Cl)C(F)(F)C(F)(F)C(F)(F)C(F)(F)C(F)(F)C(F)(F)C(F)(F)F	–	49 µM (active)
O=C(F)C1(F)C(F)(F)C(F)(F)C(F)(F)C(F)(F)C1(F)F	inactive	–
CCN(CC)c1ccc(C=O)cc1	inactive	–
CCCCOC(=O)[C@H](C)O	inactive	–
COCCC(=O)OC	inactive	–
Cc1ccc(S(=O)(=O)C(I)I)cc1	–	15.9 µM (active)
C#CC(O)CCC (stereo not drawn)	inactive	–
O=C(O)C(F)(F)C(F)(F)C(F)(F)C(=O)O	inactive	–
CC(C)(C)c1cc(CCC(=O)OCC(COC(=O)CCc2cc(C(C)(C)C)c(O)c(C(C)(C)C)c2)(COC(=O)CCc2cc(C(C)(C)C)c(O)c(C(C)(C)C)c2)COC(=O)CCc2cc(C(C)(C)C)c(O)c(C(C)(C)C)c2)cc(C(C)(C)C)c1O	inactive	–
CN(N=O)C(=O)N[C@@H]1[C@@H](O)[C@H](O)[C@@H](CO)O[C@@H]1O	inactive	–
OCCCCC(F)(F)C(F)(F)C(F)(F)C(F)(F)F	inactive	–
COC(F)(C(F)F)C(F)(F)F (stereo not drawn)	inactive	–
N#CCCOCCC#N	inactive	–
O=C(c1ccccc1)c1ccc(Cl)cc1	–	132 µM (active)
N#Cc1ccccc1O	inactive	–

Assay: ATG_Oct_MLP_CIS: Attagene CIS-FACTORIAL HepG2 Assay for human Octamer-Binding Transcription Factor (Oct) (AID 2282993)
Settings: HepG2 Attagene cis-factorial Oct reporter, mRNA; actives raise or lower the signal
Outline: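 HepG2, transient MRTU transfection, cis promoter elements; 24 h dosing; RT-PCR/CE fluorescence read-out of reporter mRNA; fit both directions vs DMSO.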

Compound	outcome	AC50
Brc1ccccn1	inactive	–
O=C1OC(=O)c2ccc3c4c(ccc1c24)C(=O)OC3=O	inactive	–
NCC(F)(F)C(F)(F)C(F)(F)C(F)(F)C(F)(F)C(F)(F)F	inactive	–
CC(C)(C)C(=O)C1C(=O)c2ccccc2C1=O	–	63.1 µM (active)
O=C1c2c(O)ccc(Nc3ccc(CCO)cc3)c2C(=O)c2c([N+](=O)[O-])ccc(O)c21	inactive	–
CC(C)OC=O	inactive	–
O=S(=O)(Cl)C(F)(F)C(F)(F)C(F)(F)C(F)(F)C(F)(F)C(F)(F)C(F)(F)C(F)(F)F	inactive	–
CC1=CCC(=O)O1	inactive	–
CC(O)C#CC(C)O (stereo not drawn)	inactive	–
NC(=O)C(F)(F)C(F)(F)C(F)(F)C(F)(F)C(N)=O	inactive	–
CC(C)OC(=O)COc1ccc(Cl)cc1Cl	inactive	–
CCn1c2ccccc2c2ccccc21	–	100 µM (active)
OCC(F)(F)C(F)(F)C(F)(F)CO	inactive	–
CCN(CCO)S(=O)(=O)C(F)(F)C(F)(F)C(F)(F)C(F)(F)C(F)(F)C(F)(F)C(F)(F)C(F)(F)F	–	15.4 µM (active)
NC(=O)C(F)(F)C(F)(F)C(F)(F)C(F)F	inactive	–
O=C=Nc1cccc2c(N=C=O)cccc12	inactive	–
CC1=CC2C3C=CC(C3)C2C1C (stereo not drawn)	inactive	–
O=C1C=CC(=O)N1c1ccccc1	inactive	–
O=C=NCc1cccc(CN=C=O)c1	inactive	–

Compound	outcome	AC50
O=C(O)C(F)(F)OC(F)(F)C(F)(F)OC(F)(F)C(F)(F)OC(F)(F)F	inactive	–
NC(O)(C(F)(F)F)C(F)(F)F	inactive	–
O=C(Cl)C(F)(F)C(F)(F)C(F)(F)C(F)(F)C(F)(F)C(F)(F)C(F)(F)F	inactive	–
O=C(F)C1(F)C(F)(F)C(F)(F)C(F)(F)C(F)(F)C1(F)F	inactive	–
CCN(CC)c1ccc(C=O)cc1	inactive	–
CCCCOC(=O)[C@H](C)O	inactive	–
COCCC(=O)OC	inactive	–
Cc1ccc(S(=O)(=O)C(I)I)cc1	–	8.98 µM (active)
C#CC(O)CCC (stereo not drawn)	inactive	–
O=C(O)C(F)(F)C(F)(F)C(F)(F)C(=O)O	inactive	–
CC(C)(C)c1cc(CCC(=O)OCC(COC(=O)CCc2cc(C(C)(C)C)c(O)c(C(C)(C)C)c2)(COC(=O)CCc2cc(C(C)(C)C)c(O)c(C(C)(C)C)c2)COC(=O)CCc2cc(C(C)(C)C)c(O)c(C(C)(C)C)c2)cc(C(C)(C)C)c1O	inactive	–
CC(C)Nc1ccc(NC(C)C)c2c1C(=O)c1ccccc1C2=O	inactive	–
CN(N=O)C(=O)N[C@@H]1[C@@H](O)[C@H](O)[C@@H](CO)O[C@@H]1O	inactive	–
OCCCCC(F)(F)C(F)(F)C(F)(F)C(F)(F)F	inactive	–
COC(F)(C(F)F)C(F)(F)F (stereo not drawn)	inactive	–
N#CCCOCCC#N	inactive	–
O=C(c1ccccc1)c1ccc(Cl)cc1	inactive	–
Nc1cccnc1N	inactive	–
N#Cc1ccccc1O	inactive	–

Source: PubChem BioAssay (EPA / NIEHS)
